Screening results deposited in PubChem BioAssay by National Center for Advancing Translational Sciences (NCATS).
GLP1R cytotox: qHTS of GLP-1 Receptor Inverse Agonists: Cytotox Screen; HEK293 cAMP-luciferase reporter cells, luminescence, 24 h; Potency, µM (series often up to 38.3 µM), actives largely listed as inhibitors; 410,000 tested, 0.13% active;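 note: loss of luciferase light is scored as toxicity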
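Compound-treated cells are incubated 24 hr at 37 deg C under 5% CO2 after a 12 hour attachment period, then luciferase detection reagent is added and luminescence is measured following 12 min at room temperature; lowered signal indicates toxicity.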
ClpP mod: qHTS Assay for Activators of ClpP; purified B. subtilis ClpP, FRET peptide cleavage, 20 min; Potency, µM (doses to about 57.5 µM); 340,000 tested, 1.9% active; AID 651965, 2013; active = well fitted falling curve with a large enough effect; inconclusive = small, poorly fitted or top-dose-only effect; inactive = no such curve, though single readings can be large or run the other way; note: the source files actives as falling curves though it sought activators and does not explain the sign; nearly all actives have a fitted effect of over 65% in size
Target sequence (P80244 whole entry, looked up): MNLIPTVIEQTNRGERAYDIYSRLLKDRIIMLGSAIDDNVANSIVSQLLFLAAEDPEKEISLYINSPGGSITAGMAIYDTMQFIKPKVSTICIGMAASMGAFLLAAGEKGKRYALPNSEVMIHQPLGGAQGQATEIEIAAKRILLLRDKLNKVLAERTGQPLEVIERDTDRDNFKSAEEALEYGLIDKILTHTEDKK
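Purified B. subtilis ClpP, 10 microg/mL final in Tris/HCl pH8 with KCl, BSA, glycerol and Tween-20, cleaved an Abz/nitrotyrosine-quenched decapeptide. Fluorescence (ex 320, em 430) was read at 0 and 20 min at room temperature. Delta was normalized to 5.8 microM ADEP and DMSO/no-enzyme controls.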
GLP-1R inv ag: qHTS of GLP-1 Receptor Inverse Agonists (Inhibition Mode); Glucagon-like peptide 1 receptor (Homo sapiens), P43220; HEK293 GLP-1R CRE-luciferase, luminescence, 24 h; GLP-1R form is constitutively active; Potency, µM (top dose mostly 38.3 µM), usual class: inhibitors; 410,000 tested, 1.6% active; note: nearly all actives have a fitted effect of over 55% in size
Target sequence (P43220 whole entry, looked up): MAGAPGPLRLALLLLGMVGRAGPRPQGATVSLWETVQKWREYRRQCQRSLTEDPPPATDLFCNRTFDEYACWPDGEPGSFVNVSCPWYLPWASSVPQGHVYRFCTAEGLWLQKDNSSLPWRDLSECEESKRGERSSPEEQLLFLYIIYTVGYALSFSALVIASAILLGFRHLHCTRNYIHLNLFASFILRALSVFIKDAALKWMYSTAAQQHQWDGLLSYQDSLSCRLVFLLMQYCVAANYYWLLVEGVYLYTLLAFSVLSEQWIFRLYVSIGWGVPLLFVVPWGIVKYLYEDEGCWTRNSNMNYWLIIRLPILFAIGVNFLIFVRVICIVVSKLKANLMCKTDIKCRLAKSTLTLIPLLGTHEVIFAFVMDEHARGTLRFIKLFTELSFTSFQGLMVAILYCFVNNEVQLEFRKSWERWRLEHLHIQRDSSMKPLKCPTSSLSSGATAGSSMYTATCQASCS
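Seeding at 200 cells/uL, 12 h culture, 24 hr compound treatment, then luciferase reagent and a luminescence read; cells are HEK293 stably expressing a constitutively active GLP-1R plus cAMP-responsive luciferase.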
p53 reactivation: qHTS assay for re-activators of p53 using a Luc reporter | H1299 p53-A138V BP100-luciferase reporter, luminescence, 24 h | Potency, µM (highest dose often 92.2 µM), actives largely listed as activators | 320,000 tested, 0.063% active; note: nearly all actives have a fitted effect of over 45% in size
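H1299 (p53-null), stable ts p53-A138V + BP100-Luc; 1000 cells/well, Opti-MEM/10% FBS; cpd 4 pt, 1:5; 24 h, 37 deg C, 5% CO2; detection reagent 10 min RT; luminescence.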
GLP-1R agonist: qHTS of GLP-1 Receptor Agonists; Glucagon-like peptide 1 receptor (Homo sapiens), P43220; HEK293 GLP-1R CRE-luciferase, luminescence, 4-6 h; cells express a hypersensitive GLP-1R form; Potency, µM (highest dose often 45.6 µM), hits mostly activators; 380,000 tested, 0.007% active; AID 624172, 2012
LDHA inh: qHTS assay for inhibitors of human lactate dehydrogenase | L-lactate dehydrogenase A chain (Homo sapiens), P00338 | purified LDHA, NADH/diaphorase-resazurin fluorescence; active compounds read low | activity change, % (values are at about 110 or 230 µM) | 480,000 tested, 0.15% active | AID 1347041, 2019; in the data active = activity change below about -30%; inconclusive = mostly about -25% to -30%
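Human LDH5 (2 nM) was incubated with 0.06 mM NADH and 0.2 mM pyruvate for 5 min at room temperature in Tris pH 7.4. Remaining NADH was coupled through diaphorase/resazurin, and resorufin fluorescence was read at 0 and 20 min.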
Hits are given with their value; 0 = inactive; ? = inconclusive; - = no result given; [ ] = another dose, or the depositor's remark. This is a sample that favours compounds with a hit; in the whole collection about 2.9% have one here. Unless noted, calls come from the whole dose curve; as a rule, active = well fitted curve in the direction sought with a large enough effect; inconclusive = small, poorly fitted or top-dose-only effect, or another doubt; inactive = no such curve, though single readings can be large; an effect the other way counts as inactive or inconclusive.

SMILES | GLP1R cytotox | ClpP mod | GLP-1R inv ag | p53 reactivation | GLP-1R agonist | LDHA inh
COc1cccc(N=CNc2cccc(OC)c2)c1 | 0 | 0 | 0 | - | 0 | 0
COC(=O)CNC(=O)C1(C)C=CCN1C(=O)c1ccccc1 (centres undefined) | 0 | 0 | 0 | ? | 0 | 0
Cc1cccn2c(=O)c(/C=C(\C#N)C(=O)NCc3ccco3)c(N3CCOCC3)nc12 | 0 | - | 0 | 0 | 0 | 0
COc1ccc(CCNC(=O)CCC(=O)c2cccs2)cc1OC | 0 | 0 | 0 | 0 | 0 | 0
CC(Sc1nc(CN2CCOCC2)nc2ccccc12)C(=O)Nc1ccc(F)cc1F (centres undefined) | - | - | - | - | - | -33
O=C(c1ccc(S(=O)(=O)Cc2cc(F)ccc2F)c([N+](=O)[O-])c1)N1CCCCC1 | ? | 0 | ? | 0 | 0 | 0
CCOC(=O)c1nn(-c2ccc(F)cc2)c2nc(-c3ccccc3)c(C#N)c(=O)n12 | 0 | ? | 0 | 0 | 0 | 0
Cc1cc(C)n2nc(C(=O)OCC(=O)NC3CCCCC3)nc2n1 | 0 | 0 | 0 | 0 | 0 | 0
COC(=O)c1ccc(NC(=O)CC2C(=O)N(c3ccccc3)C(=O)N2Cc2ccco2)cc1 (centres undefined) | 0 | 0 | 0 | - | - | 0
COC(=O)c1cn(NC(=O)Cc2ccccc2Br)c(=O)c2ccccc12 | 0[7.66 µM] | 0 | 0[7.66 µM] | 0 | 0 | 0
CCC(=O)NCCNc1nc2cc(C)c(C)cc2cc1C#N | 0 | 13µM | 0 | 0 | 0 | 0
COc1cc(C(=O)NCCc2csc(-c3ccc(Cl)cc3)n2)cc(OC)c1OC | 0 | 0 | ? | - | - | 0
COc1ccc(S(=O)(=O)N(C(=O)c2ccncc2)c2ccc3oc4c(c3c2)CCCC4)cc1 | ? | 0 | 10µM | 0 | 0 | 0
Cc1ccc(-n2ncc3c(NC4CCCCCC4)ncnc32)cc1 | 0 | ? | 4.5µM | - | - | 0
Cc1nc([N+](=O)[O-])c(Br)n1Cc1ccc(Cl)c(Cl)c1 | 10µM | 0 | 10µM | 0 | 0 | 0
CC(=O)c1cccc(OCc2ccccc2C#N)c1 | - | - | - | - | - | 0
CSCCC1NC(=S)N(Cc2ccccc2)C1=O (centres undefined) | 0 | 0 | 10µM | 0 | 0 | 0
O=C(Cn1c(=O)[nH]c2ccccc2c1=O)N1CCN(c2cccc(Cl)c2)CC1 | 0[7.66 µM] | 32µM | 0[7.66 µM] | 0 | 0 | 0
CCOc1ccccc1NC(=O)c1nc(S(=O)(=O)Cc2ccccc2F)ncc1Cl | - | ? | - | - | - | 0
CCN(CC(=O)Nc1cc(S(=O)(=O)N2CCCCC2)ccc1Cl)Cc1ccccc1 | 0 | 0 | 5.6µM | 0 | 0 | 0
Brc1ccc(-c2cn3nc4c(nc3n2)CCCC4)cc1 | 0 | 0 | ? | ? | 0 | 0
Cc1c(C#N)c(N)nc2c3c(sc12)NC(=O)CC3c1ccc(F)cc1 (centres undefined) | 0 | 0 | 0 | 0 | 0 | 0
COc1ccccc1C(=O)Nc1ccnn1C1CCN(Cc2cn(C)c3ccccc23)CC1 | 0 | 0 | 11.2µM | 0 | 0 | 0
CCc1nc2ccc(C(=O)N3CCN(C(C)=O)CC3)cn2c1N(CC)C(=O)NCCc1ccccc1 | 0 | 0 | 0 | - | 0 | 0
O=C(Nc1ccccc1)Nc1csc2ccccc12 | 0 | - | 8.9µM | 0 | 0 | 0
SMILES | GLP1R cytotox | ClpP mod | GLP-1R inv ag | p53 reactivation | GLP-1R agonist | LDHA inh
CC1=C(c2ccc(C)c(C)c2)S(=O)(=O)N(Cc2ccc(C(=O)NC3CCCC3)cc2)C1=O | - | - | - | - | - | 0
Cc1ccc(-n2ncc(C(=O)NCCc3c[nH]c4ccccc34)c2C2CCN(C(=O)OC(C)(C)C)CC2)cc1C | 0 | 0 | 11µM | - | 0 | 0
COc1ccc(C2=NC3(CCCCCC3)N(CC(=O)Nc3cccc(Cl)c3)C2=O)cc1 | 0 | 0 | 11µM | - | - | 0
CCN1CCN(C(=O)Cn2c(-c3cccs3)cc3ccccc32)CC1 | 0 | 32µM | 0 | - | - | 0
CCOc1cccc(CC(=O)N2CCc3c([nH]c4ccc(OC)cc34)C2c2ccc(F)cc2)c1OCC (centres undefined) | 0 | 0 | 0 | - | 0 | 0
CCOC(=O)CSc1nc2cc(C)ccc2cc1C#N | 0 | 0 | 0 | 0 | 0 | 0
COC(=O)c1ccccc1NC(=O)N[C@@H](C)C(=O)OC | ? | 28µM | 0 | 0 | 0 | 0
CCn1c(CC(=O)Nc2ccccc2F)nnc1SCC(=O)NC1CCCCC1 | 0 | - | 0 | 0 | 0 | 0
CSCC(=O)N1CCC(n2nccc2NC(=O)CCc2ccccc2)CC1 | 0 | 0 | 0 | 0 | 0 | 0
O=C1C(Cc2ccccc2)NC(=S)N1Cc1ccccc1 (centres undefined) | 0 | 0 | ? | 0 | 0 | 0
COCc1cc(C)nc(OCC(=O)N/N=C/c2ccco2)c1C#N | 0 | 14µM | 0 | 0 | 0 | 0
COc1cccc(-c2nn(-c3ccccc3)cc2C(=O)NCC(C)(C)N2CCOCC2)c1 | - | - | - | - | - | -31
Fc1ccc(CNc2ncnc3c2cnn3-c2ccccc2)cc1 | ? | 35.5µM | ? | - | 0 | 0
COC(=O)c1ccc(COc2ccc3c4c(c(=O)oc3c2)CCC4)o1 | 0 | 3.2µM | 0 | 0 | 0 | 0
Cc1ccccc1CN1C(=O)/C(=C\c2ccc(C(=O)NCCN3CCOCC3)cc2)Sc2ccccc21 | 0 | 0 | 11µM | 0 | 0 | 0
Cc1ccc(O)c(-c2cc(-c3ccccc3C)[nH]n2)c1 | ? | 0 | 5.6µM | ? | 0 | 0
CN1CCC(NC(=O)Nc2ccc(Br)cc2)CC1 | 0 | 0 | ? | 0 | 0 | 0
CCC(CC)c1nc(C#N)c(NC(C)c2ccccc2)o1 (centres undefined) | 0 | 0 | 0 | 0 | 0 | 0
CCS(=O)(=O)N1CCN(c2ccc([N+](=O)[O-])c(NC(C)c3ccccc3)c2)CC1 (centres undefined) | 0 | 0 | 0 | 0 | 0 | 0
Cc1ccc(C)c(C(=O)Cn2ncc(Cl)c(Cl)c2=O)c1 | 10µM | 0 | 0 | 0 | 0 | 0
O=C(CN1CCCC1)N1c2ccccc2Sc2ccc(Cl)cc21 | 0 | 0 | 0 | 0 | 0 | 0
CC(C)OCCCn1c(=O)c2ccccc2n2c(-c3ccc(F)cc3)nnc12 | 0 | 0 | 0 | - | - | 0
O=C(NC(=S)Nc1ccccc1[N+](=O)[O-])c1cncc(Br)c1 | ? | 0 | 0 | - | 0 | 0
CC1(c2ccccc2)NC(=O)N(CC(=O)Nc2ccc3c(c2)CCC3)C1=O (centres undefined) | 0 | 0 | 10µM | 0 | 0 | 0
Cc1c(C(=O)Nc2ccc(F)c(F)c2)oc2ccc(S(=O)(=O)N(C)C3CCCCC3)cc12 | 0 | ? | 0 | - | - | 0
CCOc1ccc(-c2nnc(-c3ccccc3)o2)cc1 | 0 | 28µM | 5µM | ? | 0 | 0
